Data taken from PubChem BioAssay (EPA / NIEHS).
Inconclusive results are not listed. The source made the active and inactive calls. Rule for the calls, unless noted: active = hit-call score of the fitted dose curve at least 0.9, where 1 is the maximum; inconclusive = response in the unintended direction; inactive = score below 0.9.

How the values were obtained:
[1] = target: Retinoic acid receptor RXR-alpha (Homo sapiens) (UniProt P19793); experiment: TOX21_TR_RXR_BLA_Agonist_Followup_ratio: Tox21 Thyroid Hormone Receptor beta Retinoid X Receptor alpha (RXRa) Agonism Beta-lactamase (BLA) Follow-Up Assay, Ratio (AID 2283968)
Method in brief: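 Agonist mode: compounds given to RXRa-bla HEK293T cells at 11 concentrations, triplicate, 16 h at 37C/5% CO2. Readout is the 460:530 nm blue/green ratio after 2 h substrate loading at room temperature; DMSO baseline, 9-cis retinoic acid control.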

[2] = TOX21_TR_RXR_BLA_Agonist_Followup_viability: Viability Assessment in the Tox21 Thyroid Hormone Receptor beta Retinoid X Receptor alpha (RXRa) Agonism Beta-lactamase (BLA) Follow-Up Assay (AID 2283970)
Method in brief: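 CellTiter-Glo ATP luciferase read-out of cell viability, multiplexed with the beta-lactamase reporter run. RXRa-bla HEK293T cells in charcoal-stripped serum medium were exposed 16 h at 37C; data fitted both directions relative to DMSO.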

[3] = CCTE_Harrill_HTTr_Viability_MCF7: CCTE's 6-hour Cell Viability Assessment for the High-Throughput Transcriptomics (HTTr) Platform, in MCF-7 cells cultured in DMEM + 10% fetal bovine serum, Harrill Lab (AID 2284010; active = hit-call score of the fitted dose curve at least 0.9, where 1 is the maximum; inactive = score below 0.9)
Method in brief: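 Propidium iodide exclusion, imaged by high-content analysis, gauged viability after a six-hour exposure across eight concentrations. Cells were MCF-7 grown in DMEM with 10% fetal bovine serum; fits run in both directions against DMSO.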

[4] = CCTE_Harrill_HTTr_CellCount_MCF7: CCTE's Cell Proliferation Assessment for the High-Throughput Transcriptomics (HTTr) Platform, Harrill Lab (AID 2284012);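 note: cells exposed to compound for six hours; intended direction is loss of nuclei count meaning fewer cells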
Method in brief: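 Cell count from high-content imaging of Hoechst-labeled nuclei serves as viability/growth readout. Chemicals were applied to MCF-7 cells in eight concentrations for six hours, with fitting in both directions relative to DMSO.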

[5] = UKN5_HCS_SBAD2_cell_viability: Viability Assessment in the University of Konstanz (UKN) Leist Lab Neurite Outgrowth Assay in human iPSC-derived immature Dorsal Root Ganglia Neurons (UKN5) (AID 2284056; active = hit-call score of the fitted dose curve at least 0.9, where 1 is the maximum; inactive = score below 0.9)
Method in brief: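 iPSC-derived immature peripheral neurons (SBAD2) seeded on Matrigel with CHIR99021, SU5402 and DAPT, dosed 1 h later for 24 h. Viability from Hoechst H-33342 and calcein-AM live staining, high-content imaging; bidirectional fit versus DMSO.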

[6] = UKN5_HCS_SBAD2_neurite_outgrowth: University of Konstanz (UKN) Leist Lab Neurite Outgrowth Assay in human iPSC-derived immature Dorsal Root Ganglia Neurons (UKN5) (AID 2284070; active = hit-call score of the fitted dose curve at least 0.9, where 1 is the maximum; inactive = score below 0.9); details: actives raise or lower the signal
Method in brief: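 Neurite area from calcein-AM high-content images after 24 h exposure (staining included), with H-33342 for viability, fitted both directions against DMSO. Cells: thawed immature SBAD2 peripheral neurons, 100.000 cells/cm2, with CHIR99021, SU5402, DAPT; dosing 1 h after seeding.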

[7] = UKN2_HCS_IMR90_neural_migration: University of Konstanz (UKN) Leist Lab Neural Crest Cell Migration Assay in human induced IMR90 Pluripotent Stem Cells (UKN2) (AID 2284204; active = hit-call score of the fitted dose curve at least 0.9, where 1 is the maximum; inactive = score below 0.9); details: actives raise or lower the signal
Method in brief: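 Stopper-exclusion migration (cMINC), human iPSC-derived neural crest cells; N2-S + EGF/FGF; compound added 24 h post-stopper removal, 24 h exposure. Readout: calcein-AM/Hoechst 30 min, HCS fluorescence imaging; bidirectional fitting, DMSO baseline.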

[8] = UKN4_HCS_LUHMES_neurite_outgrowth: University of Konstanz (UKN) Leist Lab Neurite Outgrowth Assay in human LUHMES cells (UKN4) (AID 2284206; active = hit-call score of the fitted dose curve at least 0.9, where 1 is the maximum; inactive = score below 0.9); details: actives raise or lower the signal
Method in brief: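 After 24 h compound treatment beginning shortly after replating of 2-day-differentiated LUHMES cells, calcein-AM and H-33342 live staining allowed high-content imaging of neurite area and viability. Fitted bidirectionally against DMSO.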

[9] = UKN4_HCS_LUHMES_cell_viability: Viability Assessment in the University of Konstanz (UKN) Leist Lab Neurite Outgrowth Assay in human LUHMES cells (UKN4) (AID 2284232; active = hit-call score of the fitted dose curve at least 0.9, where 1 is the maximum; inactive = score below 0.9)
Method in brief: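 Viability was read by high-content imaging of calcein-AM/H-33342-stained cells after 24 h toxicant exposure, staining included. Cells: human LUHMES on day 2 of dopaminergic differentiation, dosed shortly after attachment; DMSO baseline, bidirectional curve fitting.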

[10] = UKN2_HCS_IMR90_cell_viability: Viability Assessment in the University of Konstanz (UKN) Leist Lab Neural Crest Cell Migration Assay in human induced IMR90 Pluripotent Stem Cells (UKN2) (AID 2284233; active = hit-call score of the fitted dose curve at least 0.9, where 1 is the maximum; inactive = score below 0.9;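 note: cells exposed to compound for 24 h after a 24 h migration phase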)
Method in brief: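 Viability read as calcein-AM fluorescence by high-content imaging, Hoechst co-stain, 30 min. Human iPSC (IMR90) neural crest cells had migrated 24 h into stopper-defined gaps before 24 h chemical exposure. Fitted bidirectionally relative to DMSO.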

[11] = TOX21_p53_BLA_p3_viability: Viability Assessment in the Tox21 HCT-116 p53 Agonism Beta-lactamase Assay, Phase 3 (AID 2283593);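 note: cells exposed to compound for 16 h before reading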
Method in brief: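 HCT116 cells, 4000/well, dosed 5 h after plating by pin transfer (217-fold dilution from DMSO stock) and incubated 16 h at 37C, 5% CO2. Viability read as ATP luminescence with CellTiter-Glo after 30 min at room temperature.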

[12] = target: Cellular tumor antigen p53 (Homo sapiens) (UniProt P04637); experiment: TOX21_p53_BLA_p5_ratio: Tox21 HCT-116 p53 Agonism Beta-lactamase Assay, Ratio, Phase 5 (AID 2283599)
Method in brief: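 HCT-116 p53-bla cells (4000/well) plated 5 h, dosed with compound (217-fold DMSO dilution) for 16 h at 37 C; CCF4-AM substrate 2 h at room temperature. Activity is the 460/530 nm emission ratio (405 nm excitation), fitted in gain-of-signal direction versus DMSO.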

[13] = TOX21_p53_BLA_p5_viability: Viability Assessment in the Tox21 HCT-116 p53 Agonism Beta-lactamase Assay, Phase 5 (AID 2283600)
Method in brief: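 Viability is taken from cellular ATP content, measured by luciferase luminescence in the same wells after the beta-lactamase ratio read. Cells are seeded at 4000 per well and exposed to DMSO-dissolved compounds, diluted 217-fold, for 16 h.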

[14] = target: Cellular tumor antigen p53 (Homo sapiens) (UniProt P04637); experiment: TOX21_p53_BLA_p3_ratio: Tox21 HCT-116 p53 Agonism Beta-lactamase Assay, Ratio, Phase 3 (AID 2283596)
Method in brief: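 Cells were seeded at 4000/well, rested 5 h at 37C, then dosed with DMSO compound solutions (217-fold dilution) for 16 h. CCF4-AM substrate was loaded for 2 h at room temperature, and the 460/530 nm emission ratio was fitted for gain of signal versus DMSO.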

[15] = target: Cellular tumor antigen p53 (Homo sapiens) (UniProt P04637); experiment: TOX21_p53_BLA_p4_ratio: Tox21 HCT-116 p53 Agonism Beta-lactamase Assay, Ratio, Phase 4 (AID 2283601)
Method in brief: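 HCT-116 p53 beta-lactamase reporter cells (4000/well) preincubated 5 h, then compound (217-fold dilution of DMSO stock) for 16 h at 37C. CCF4-AM substrate added 2 h at room temperature; 460/530 nm emission ratio fitted upward versus DMSO.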

[16] = TOX21_p53_BLA_p4_viability: Viability Assessment in the Tox21 HCT-116 p53 Agonism Beta-lactamase Assay, Phase 4 (AID 2283597);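 note: hits lower the luminescence signal meaning cytotoxicity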
Method in brief: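 Viability is taken as cellular ATP: after 16 h compound exposure of HCT116 cells and a 2 h room-temperature CCF4-AM substrate step, CellTiter-Glo reagent is added and luminescence is measured 30 min later.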

Measured: outcome

Cellular tumor antigen p53 (Homo sapiens), sequence (P04637 whole entry, looked up): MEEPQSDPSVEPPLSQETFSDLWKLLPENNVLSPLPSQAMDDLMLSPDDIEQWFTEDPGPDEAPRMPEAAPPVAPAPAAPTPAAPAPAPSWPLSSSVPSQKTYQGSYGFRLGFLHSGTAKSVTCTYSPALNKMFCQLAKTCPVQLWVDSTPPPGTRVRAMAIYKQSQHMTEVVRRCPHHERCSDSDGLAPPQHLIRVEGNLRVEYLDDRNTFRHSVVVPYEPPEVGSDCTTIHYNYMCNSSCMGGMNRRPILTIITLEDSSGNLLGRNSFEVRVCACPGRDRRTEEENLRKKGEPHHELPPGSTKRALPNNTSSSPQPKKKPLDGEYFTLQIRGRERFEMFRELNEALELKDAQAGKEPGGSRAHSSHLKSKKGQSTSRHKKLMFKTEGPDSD
Retinoic acid receptor RXR-alpha (Homo sapiens), sequence (P19793 whole entry, looked up): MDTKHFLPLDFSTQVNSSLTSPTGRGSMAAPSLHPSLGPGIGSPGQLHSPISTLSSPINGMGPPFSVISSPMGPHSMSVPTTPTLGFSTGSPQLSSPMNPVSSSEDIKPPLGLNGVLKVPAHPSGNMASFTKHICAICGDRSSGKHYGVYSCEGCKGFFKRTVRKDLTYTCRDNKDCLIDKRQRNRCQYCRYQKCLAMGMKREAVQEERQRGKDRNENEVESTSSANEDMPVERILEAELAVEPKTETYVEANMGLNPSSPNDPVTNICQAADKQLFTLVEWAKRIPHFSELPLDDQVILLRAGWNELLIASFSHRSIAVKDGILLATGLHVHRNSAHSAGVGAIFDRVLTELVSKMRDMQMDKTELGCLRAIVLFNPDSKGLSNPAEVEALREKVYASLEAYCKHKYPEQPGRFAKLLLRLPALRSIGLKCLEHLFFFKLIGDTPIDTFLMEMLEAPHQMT

N[C@@H](Cc1ccc(Oc2cc(I)c(O)c(I)c2)c(I)c1)C(=O)O
inactive: [1] | [2]

CCCCc1c(C)nc(NCC)nc1OS(=O)(=O)N(C)C
inactive: [3] | [4]

CN[C@@H](C)Cc1ccccc1
inactive: [5] | [6] | [7] | [8] | [9] | [10]

Cc1ccccc1-n1c(CF)nc2ccc(N)cc2c1=O
inactive: [11] | [12] | [13]

NNC(=O)c1ccccc1
inactive: [11] | [14] | [12] | [15]

CCCC[N+]1(C)[C@@H]2CC(OC(=O)[C@H](CO)c3ccccc3)C[C@H]1[C@@H]1O[C@@H]12 (stereo partly drawn)
inactive: [11] | [14] | [12] | [13] | [15]

CC(N)Cc1ccc(O)cc1 (stereo not drawn)
inactive: [11] | [14] | [12] | [13] | [15]

CC(Cc1ccc2c(c1)OCO2)NO (stereo not drawn)
inactive: [11] | [12] | [15]

CCCCCC[N+](=O)[O-]
inactive: [11] | [16] | [13]

c1cc2c(c(NC3=NCCN3)c1)CCCC2
inactive: [11] | [14] | [12] | [13] | [15]

CC(C)(C)C(=O)C(Cl)Cl
inactive: [11] | [14] | [12] | [15]

CC(C)CCC(=O)O[C@H]1CC[C@H]2[C@@H]3CCC4=CC(=O)CC[C@]4(C)[C@H]3CC[C@]12C
inactive: [11] | [14] | [12] | [13]

N#CC(Cl)(Cl)Cl
inactive: [11] | [13]

CC(=O)O[C@H]1CC[C@H]2[C@@H]3CCC4=CC(=O)CCC4=C3C=C[C@]12C
inactive: [11] | [14] | [16] | [12] | [15]

Nc1ccccc1-c1ccccc1
inactive: [11] | [14] | [16] | [12] | [15]
